# Bioassay records from PubChem BioAssay.
# Most compounds without a hit are left out; they make up all but 2.5% or so of the library.
# MEKK2 mut-MEK5: signal of MEK5 binding to mutant human MEKK2 PB1 domain | bead flow cytometry, Alexa488-MEK5 binding to MEKK2 mutant | percent response, % at 10 µM | 0.35% of 290,000 active | AID 1530; in the data active = percent response above about 24%, passing the limit was not always enough
# MEKK3 PB1 HTS: MEKK3-MEK5 PB1 interaction, increase or decrease; binding response (% of control), % at 10 µM; bead-based flow cytometry, Alexa488-MEK5 binding to MEKK3; actives lie on both sides; 0 = blocked by unlabeled MEK5, 100 = vehicle; 1.4% of 290,000 active; AID 1529; Q99759;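 active = binding response more than 3 SD above or below the average of its plate-row segment, actives on both sides; inconclusive = wells at one plate position flagged as instrument error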;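 note: Alexa488 bead fluorescence after subtracting the streptavidin-only scavenger bead signal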
# GRK2 inh: inhibitors of human GRK2 displacing RNA aptamer. P25098. bead flow cytometry, FAM-aptamer displacement from GRK2. inhibition of aptamer binding, % at 10 µM. 0.59% of 330,000 active. AID 488847;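 active = inhibition of aptamer binding above 40%, roughly 3 SD of noise, on plates passing a quality check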;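 note: median bead fluorescence of bound FAM aptamer so fluorescent compounds give negative values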
# Target sequence (P25098 whole entry, looked up): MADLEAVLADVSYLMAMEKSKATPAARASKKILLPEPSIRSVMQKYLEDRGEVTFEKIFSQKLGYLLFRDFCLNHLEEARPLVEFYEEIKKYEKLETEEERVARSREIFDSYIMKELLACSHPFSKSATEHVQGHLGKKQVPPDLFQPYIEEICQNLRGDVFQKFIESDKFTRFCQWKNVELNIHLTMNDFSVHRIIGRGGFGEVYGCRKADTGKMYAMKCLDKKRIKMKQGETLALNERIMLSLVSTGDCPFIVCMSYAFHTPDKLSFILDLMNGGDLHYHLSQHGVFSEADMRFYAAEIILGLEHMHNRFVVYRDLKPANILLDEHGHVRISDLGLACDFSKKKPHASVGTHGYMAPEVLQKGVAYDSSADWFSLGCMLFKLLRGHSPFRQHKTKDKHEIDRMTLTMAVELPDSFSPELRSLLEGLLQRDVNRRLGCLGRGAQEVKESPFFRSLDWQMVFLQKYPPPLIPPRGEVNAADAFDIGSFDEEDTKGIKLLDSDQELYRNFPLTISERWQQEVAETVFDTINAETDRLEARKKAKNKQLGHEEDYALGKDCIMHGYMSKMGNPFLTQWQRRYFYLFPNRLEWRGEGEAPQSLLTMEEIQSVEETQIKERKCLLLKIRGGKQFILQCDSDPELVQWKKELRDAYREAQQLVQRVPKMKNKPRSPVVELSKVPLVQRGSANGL
# MEKK2 WT-MEK5: raises or lowers MEK5 binding to wildtype human MEKK2 PB1 domain; 1.1% of 290,000 active; bead flow cytometry, Alexa488-MEK5 binding to MEKK2 WT; actives lie on both sides; binding response (% of control), % at 10 µM; in the data active = binding response below about 67% or above about 130%; inconclusive = no clear call, values can overlap the other calls; inactive = in between
# MEKK2wt confirm: raises or lowers MEK5 binding to wildtype human MEKK2, retest | shares compounds with MEKK3 PB1 HTS | bead flow cytometry, Alexa488-MEK5 binding to MEKK2 WT; actives lie on both sides | binding response (% of control), % at 10 µM | 2.4% of 5,900 active; in the data active = binding response below about 16% or above about 210%; inactive = in between
# MEKK2mut confirm: signal of MEK5 binding to mutant human MEKK2, retest | shares compounds with MEKK3 PB1 HTS | bead flow cytometry, Alexa488-MEK5 binding to MEKK2 mutant | percent response, % at 10 µM | 2% of 5,900 active | AID 1893; in the data active = percent response mostly above about 71%, no sharp cut-off; inactive = mostly below about 38%;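 note: higher means compound restores mutant binding toward wildtype level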
# MEKK3 confirm: MEKK3-MEK5 PB1 inhibition, single concentration confirmation; shares compounds with MEKK3 PB1 HTS; bead flow cytometry, Alexa488-MEK5 binding to MEKK3; hits give low values; binding response (% of control), % at 10 µM; 1.8% of 5,900 active; AID 1894;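 active = binding response below 72% of control, or above a set upper limit, though filed actives all read lower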;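 note: 100% = DMSO only wells and 0% = binding blocked by excess unlabeled MEK5; lower values mean stronger disruption of MEK5 binding to MEKK3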
# Numbers without * were called inactive; ? = inconclusive; nt = not tested or not shown; [ ] = dose if it differs, or a comment.
SMILES,MEKK2 mut-MEK5,MEKK3 PB1 HTS,GRK2 inh,MEKK2 WT-MEK5,MEKK2wt confirm,MEKK2mut confirm,MEKK3 confirm
CCC(C)(C)n1nnnc1C(c1ccc2ncccc2c1)N1CCN(c2ccc(O)cc2)CC1 (stereo not given),3,107,0,97,nt,nt,nt
Cc1cc(C)c(/C([O-])=C(/C(=S)Nc2ccc(SC(F)F)cc2)[n+]2ccccc2)cc1C,-4,103,0,96,nt,nt,nt
Cn1ccnc1Sc1cc(NCCCO)c([N+](=O)[O-])c2nonc12,0,132*,2,113,101,-2,99
CC(=O)c1ccc(C(=O)N2CCCC(CO)(Cc3ccccc3C)C2)s1 (stereo not given),-2,100,nt,99,nt,nt,nt
Clc1ccc(OCCCNCc2ccccc2)c(Br)c1,22,105,0,153*,134,19,103
CC(C)c1ccc(CNC(=O)CSCC(=O)Nc2ccc3ccccc3c2)cc1,12,117,0,140*,106,2,101
O=C(c1ccc2snnc2c1)N1CCN(c2ccccn2)CC1,3,101,0,103,nt,nt,nt
O=C(NCCOc1ccccc1F)C1CC(=O)N(Cc2ccccc2)C1 (stereo not given),nt,nt,0,nt,nt,nt,nt
Cc1nnc(C)n1N,-4,101,0,-3.0*[inhibitor],94,-19,93
COc1ccc2nc(N(CCN(C)C)C(=O)c3ccc4ccccc4c3)sc2c1,8,101,0,132,nt,nt,nt
COc1ccc(-c2ccc3c(c2)c(-c2cccs2)c(-c2cc(OC)cc(OC)c2)n3C)cc1,nt,nt,1,nt,nt,nt,nt
COC(=O)c1c(NC(=O)c2ccccc2)sc2c1CC(C)(C)NC2(C)C,15,103,0,121,nt,nt,nt
O=C(COC(=O)C1C2CC3OC(=O)C1C3C2)Nc1ccc(Cl)cc1 (stereo not given),0,101,0,94,nt,nt,nt
O=C(NC1CC2CCC(C1)N2C(=O)NCc1ccccc1)NC12CC3CC(CC(C3)C1)C2 (stereo not given),nt,nt,3,nt,nt,nt,nt
O=C(N/N=C1/CC2C=CCC12)c1ccco1 (stereo not given),-1,103,0,105,nt,nt,nt
CCOc1ccc(CSC(=N)N)cc1Cl,18,103,0,110,nt,nt,nt
CCN(CC)CC(=O)Nc1ccc2c(c1)Nc1ccccc1CC2,13,109,0,135*,147,30,112
CC(=O)N(C)c1ccc(OCC(O)Cn2c(C)nc3ccccc32)cc1 (stereo not given),1,135*,0,115,98,-2,101
COc1cccc(NC(=O)CCC(=O)Nc2cc(OC)c(NC(=O)c3cccs3)cc2OC)c1,3,104,nt,102,nt,nt,nt
O=c1[nH]ncn2cccc12,-5,78*[inhibitor],3,92,99,10,105
O=C(CCc1ccccc1)NNC(=S)Nc1ccc(F)cc1,-2,70*[inhibitor],0,84,101,-4,93
CN(CC(=O)NCc1ccc(F)cc1)Cc1cccc(Cl)c1,-1,102,0,101,nt,nt,nt
CCc1cc(=O)oc2cc(C)cc(OCC(=O)C(C)(C)C)c12,-23,72*[inhibitor],3,70,101,-1,103
CCOc1ccc2nc(N(CCCN(C)C)C(=O)c3ccc4c(c3)CCCC4)sc2c1,26*,105,0,158*,160,37,105
Cc1ccsc1/C=C(/C#N)C(=O)NCc1ccccc1,58*,108,0,112,99,-3,101
SMILES,MEKK2 mut-MEK5,MEKK3 PB1 HTS,GRK2 inh,MEKK2 WT-MEK5,MEKK2wt confirm,MEKK2mut confirm,MEKK3 confirm
COc1ccc(-n2c(=S)[nH]c3cc(C(=O)Nc4ccccc4OC)ccc3c2=O)cc1,-1,132*,0,103,98,-1,97
COc1ccc(C2c3c(ncn(CCN4CCOCC4)c3=N)Oc3ccc4ccccc4c32)cc1OC (stereo not given),21,109,0,163*,153,28,107
Cc1ccc(C2=NN(S(=O)(=O)c3ccccc3)C(c3ccccc3O)C2)cc1 (stereo not given),161*,14*[inhibitor],nt,nt,88,-7,88
COc1cc2c(cc1OC)C(C(=O)NCCN(C)C)C(c1cccs1)N(C)C2=O (stereo not given),-8,95,4,90,nt,nt,nt
CC(=O)Nc1ccc(C(=O)Nc2ccc(S(=O)(=O)Nc3nccc(C)n3)cc2)cc1,4,104,4,102,nt,nt,nt
Cn1c(SCc2cccc([N+](=O)[O-])c2)nc2c(c1=O)SCC2,-2,104,0,96,nt,nt,nt
O=[N+]([O-])c1ccc(O)c(C(C#Cc2ccccc2)N2CCOCC2)c1 (stereo not given),-13,67*[inhibitor],3,77,105,4,105
CN(C(=O)Nc1cnccc1C(F)(F)F)C1CCCCC1,7,98,2,103,nt,nt,nt
Cc1c(O)ccc(/C(Cc2ccc3ccccc3n2)=N\O)c1O,0,101,0,92,nt,nt,nt
Cc1csc2ncc(C(=O)NCCC(c3ccccc3)c3ccccc3)c(=O)n12,27,130*,0,123,101,3,97
COc1ccc(F)cc1S(=O)(=O)NCc1ccccc1,0,72*[inhibitor],1,93,100,-6,101
CCC1(C)OC(=O)N(CCCn2ccnc2C)C1(C)O (stereo not given),9,123*,2,121,102,1,97
COc1ccc(OCC(=O)Nc2ccccc2OC(F)F)cc1,19,122*,1,123,99,-2,97
COc1cc2c3nnc(-c4ccc(F)cc4)c-3cn(Cc3ccccc3F)c2cc1OC,-2,92,nt,100,nt,nt,nt
CCCCNC(=O)COC(=O)c1ccc(C)c(NC(=O)c2ccco2)c1,-8,89,0,88,nt,nt,nt
COc1ccc(-c2csc(N(CCCN(C)C)C(=O)c3ccccc3F)n2)cc1,16,99,4,127,nt,nt,nt
O=C(NCc1ccc(F)cc1)C1CC(=O)N(CCc2ccccc2)C1 (stereo not given),-69,2.0*[inhibitor],1,3.0*[inhibitor],106,5,103
c1ccc(CNc2nc(N3CCN(Cc4ccccc4)CC3)nc3ccccc23)cc1,16,112,0,161*,185,45,103
